# Sampled rows, rich in hits. Any-hit rate of the full collection: about 6.1%.
# D1 PAM = enhances dopamine response at the human D1 receptor. P21728. HEK293 TREx D1 cells, calcium flux, dopamine EC20 potentiation. potentiation, % at 10 µM. 360,000 tested, 0.036% active. AID 504651; in the data active = potentiation above about 30%; also: 0% is about no effect
# D3 antag = D3 dopamine receptor (human) antagonism. P35462. D3R cells, DiscoveRx beta-arrestin luminescence, antagonist mode; active compounds read low. max response, negative = inhibition, %. 360,000 tested, 2.5% active. AID 652054; in the data active = max response below about -50%; inconclusive = no clear call, values can overlap the other calls; also: % is scaled to controls: 0 for no effect and ±100 for the full control effect
# Target sequence (P35462 whole entry, looked up): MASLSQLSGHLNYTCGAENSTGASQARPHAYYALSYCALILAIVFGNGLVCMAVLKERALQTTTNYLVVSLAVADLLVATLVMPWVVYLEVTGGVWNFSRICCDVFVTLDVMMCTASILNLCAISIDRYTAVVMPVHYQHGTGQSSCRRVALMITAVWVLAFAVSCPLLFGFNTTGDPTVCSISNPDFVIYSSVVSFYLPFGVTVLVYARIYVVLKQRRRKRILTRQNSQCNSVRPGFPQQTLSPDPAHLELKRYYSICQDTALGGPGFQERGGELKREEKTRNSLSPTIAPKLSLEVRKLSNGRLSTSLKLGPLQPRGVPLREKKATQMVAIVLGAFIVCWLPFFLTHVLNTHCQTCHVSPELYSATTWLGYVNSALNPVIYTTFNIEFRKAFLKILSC
#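 Cells expressing the human receptor were seeded at 1500 cells/well, incubated overnight at 37 degrees C in 5% CO2, then exposed to library compounds with dopamine controls for 90 minutes at 37 degrees C before luminescent detection.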
# D1 antagonist = antagonists of human D1 dopamine receptor. AID 504652. activity change, negative = inhibition, % at 10 µM. 360,000 tested, 3.2% active. HEK293 TREx D1 cells, calcium flux, dopamine EC80; active compounds read low; in the data active = activity change below about -30%; also: % is scaled to controls: 0 for no effect and ±100 for the full control effect
#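 Tetracycline-induced HEK293 Trex D1 cells, force-coupled to calcium, dye-loaded; compounds added and read 180 s, then EC80 dopamine added and calcium flux tracked kinetically another 180 s.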
# D3 ag = D3 dopamine receptor (human) agonism | P35462 | D3R DiscoveRx beta-arrestin cells, luminescence, 90 min | max activation, % | 410,000 tested, 0.58% active | AID 652048; in the data active = max activation above about 30%; also: 0% is about no effect
#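 Agonist mode: compounds and dopamine controls were applied to plated cells for 90 min at 37 degrees C after an overnight attachment at 1500 cells/well. Luminescent read-out followed 30 - 60 minutes at room temperature with DiscoveRx detection reagent.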
# D1 ag = human D1 receptor agonism; P21728; HEK293 T-REx D1 cells, calcium flux, agonist mode; activation, % at 2 µM; 360,000 tested, 1% active; in the data active = activation above about 30%; also: 0% is about no effect
#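 Inducible HEK293 T-REx D1 cells, force-coupled to calcium signalling, were plated at 4000 cells/well with tetracycline and held overnight at 30 C. After no-wash calcium dye loading, compound-evoked calcium rise over 180 s flagged agonists.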
# Active calls of the source: *; ? = inconclusive; / = no result given.
SMILES,D1 PAM,D3 antag,D1 antagonist,D3 ag,D1 ag
Cc1cccc(C)c1-n1nnnc1C1(C)CCC(=O)N1Cc1ccc(F)cc1 (centres undefined),/,9,/,1,/
CCCCn1c(N)c(N(CC(C)C)C(=O)C2CC(=O)N(c3ccc4c(c3)OCCO4)C2)c(=O)[nH]c1=O (centres undefined),4,-55*,1,-8,6
CCn1nc(C)c(CNC(=O)CCc2nnc(Cc3c[nH]c4ccccc34)o2)c1C,-8,-3,-49*,-15,2
COc1cccc(C(=O)NC2CC3CCC(C2)N3Cc2ccccc2)c1 (centres undefined),0,-108*,-49*,-3,7
COc1ccccc1CNc1ncc(-c2ccccc2)n1C,-3,-18,-49*,-14,7
C=CCN(CC=C)Cc1c(O)ccc2c1oc(=O)c1ccccc12,/,-62*,/,-29,/
Nc1ccc2c(c1)Cc1cc([N+](=O)[O-])ccc1-2,-6,-19,-36*,-5,122*
COc1ccc(CNC(=O)c2c(C)oc3c2C(=O)c2ccccc2C3=O)cc1,0,-72*,11,-7,-2
CCCS(=O)(=O)NC(=O)C1(C)CCCN(C(=O)c2c(-c3ccccc3)noc2C)C1 (centres undefined),/,16,/,3,/
O=C(COC(=O)/C=C/c1cccc(C(F)(F)F)c1)NC1CCCCCC1,/,0,-15,2,3
COc1cc(/C=C/C(=O)OCC(=O)Nc2ccc3c(c2)OCCO3)ccc1O,-7,-19,4,-23,0
Cc1ccc(S(=O)(=O)Cn2nnnc2C(C(C)C)N2CCN(Cc3ccco3)CC2)cc1 (centres undefined),-2,-59*,-7,-31,0
Cc1oncc1C(=O)Nc1ccc(C(F)(F)F)cc1,-5,4,-67*,18,5
Cc1cccc(/C=N\Nc2cn[nH]c(=O)c2Cl)c1,-7,-82*,-23,-3,0
CN(C(=O)c1ccc(NC(=O)Cc2ccc(NC(=O)C3CCCN(S(=O)(=O)c4cccc([N+](=O)[O-])c4)C3)cc2)cc1)C1CCCC1 (centres undefined),/,?,/,-26,/
CCN(CC)c1ccc(-n2c(C)cc(C=O)c2C)cc1,1,-10,-32*,0,3
Cc1ccc(/C=c2\sc3n(c2=O)CN(c2ccc(Br)cc2)CN=3)o1,-11,-13,-39*,-1,0
COC(=O)c1ccccc1OC(=O)c1cc[n+]([O-])cc1,31*,-5,9,-1,7
Cc1ccc(-n2ncc(C(=O)NCc3ccccc3C)c2-n2cccc2)cc1,-2,/,-8,-10,8
COc1ccc(NC(=O)C2(C)Cc3c(-c4cccc(NC(C)=O)c4)ccnc3O2)cn1 (centres undefined),/,9,/,-6,/
COC(=O)c1sc(S(=O)(=O)N2CCN(c3ccccc3F)CC2)c(C(=O)OC)c1C,/,-5,/,-2,/
O=C(NCCc1ccccc1)C(=O)NCC(c1ccc2c(c1)OCO2)N1CCOCC1 (centres undefined),-6,/,23,1,0
COCCNC(=O)C(=O)NCC(c1cccnc1)N1CCN(c2ccccc2OC)CC1 (centres undefined),2,/,14,-8,16
O=C(COC(=O)/C=C/c1ccc(OC(F)F)cc1)NCc1cccs1,-3,-5,3,6,36*
O=S(=O)(c1ccc(Cl)cc1)N1CCN(C2CCN(Cc3ccccc3)CC2)CC1,-1,-63*,6,-12,2
SMILES,D1 PAM,D3 antag,D1 antagonist,D3 ag,D1 ag
CCN(CCNC(=O)CCCn1nc(C)n2c(cc3sccc32)c1=O)c1ccccc1,/,12,-28,-3,-1
O=C(NC1CCCCC1)C(=O)N(Cc1cccnc1)C(C(=O)NCc1ccco1)c1ccccc1 (centres undefined),-1,/,-35*,/,1
COc1ccc(N2CCN(C(=O)COC(=O)c3nc(Cl)ccc3Cl)CC2)cc1,/,13,/,3,/
CC(=O)c1cccc(NC(=O)Cn2ccn3nc(-c4ccccc4)cc3c2=O)c1,1,/,1,4,0
COC(=O)C(CC(=O)c1ccc(Cl)cc1)c1ccccc1 (centres undefined),/,-14,/,-20,/
Cc1ccc(S(=O)(=O)N2CC(O)CC2C(=O)O)cc1 (centres undefined),-5,-15,10,-14,2
COc1cccc(/C=C/c2ccc3cccc(O)c3n2)c1,3,-56*,-6,-21,6
C=C(CN(C)C)C(=O)c1ccc(C)cc1C,/,-88*,/,-12,/

# Compound activity (PubChem)
